According to PubChem BioAssay (NCI):
This is part of a sample that, as a whole, favours compounds with a hit. Of some 83,000 tested, about 20% had one in any assay.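 Values shown are percent growth following 48 h exposure of cells in 96-well plates to a single concentration of compound; below 10 was considered active.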 The source made the active and inactive calls.

The compounds below were run on BT-549 breast (assay: NCI-60 one-dose screen, 48 h (100 = growth as untreated, 0 = no growth, -100 = all killed)). Conditions: 10 µM unless noted.
For `COC(=O)c1cc(-c2ccc(S(C)(=O)=O)cc2)[nH]c1N/N=C/c1c(Cl)cccc1Cl`, the growth was 70.7% (inactive). In the case of `Cc1cccnc1NC(=S)Nc1ncccc1C`, the growth is reported as 96.1% (inactive). In the case of `O=C(c1ccc(-c2ccccc2)cc1)c1ccc([N+](=O)[O-])cc1`, the growth is reported as 94.5% (inactive). In the case of `O=Nc1c(-c2c(O)[nH]c3ncccc23)[nH]c2ccccc12`, the growth is reported as 45.2% (inactive). For `CO[C@H]1/C=C(/C)CCC[C@H](C)[C@H](O)[C@@H](C)C(=O)C(C)(C)[C@@H](O)CC(=O)O[C@@H]1/C(C)=C/c1csc(C)n1`, the growth was 32.3% (inactive). `COc1ccc(-c2nc(/C=C3\SC(=NCc4ccccc4)NC3=O)c3ccccn23)cc1` was tested, and the growth was -92.9% (active). In the case of `COc1ccc2c3c([nH]c2c1)C(=O)c1nc(C)ccc1C3=O`, the growth is reported as 71.7% (inactive). For `COc1cc(-c2cc(-c3ccc(N(C)C)cc3)nc(N3CCC(O)CC3)c2C#N)cc(OC)c1OC`, the growth was 30.6% (inactive). With `Cn1ccc2c3c(ccc21)CC3=O` the growth was 106% (inactive). With `COc1ccc2[nH]cc(C(c3cc(F)cc(F)c3)c3c[nH]c4ccc(OC)cc34)c2c1` the growth was 183% (inactive). In the case of `CCOC(=O)CNP(=O)(OC[C@@H](Cc1ccccc1)NC(=O)c1cc2ccccc2s1)Oc1ccccc1` (stereo not given in full), the growth is reported as 74.6% (inactive). For `N#Cc1c(NC(=O)c2ccccc2)sc2c1CCC(=O)C2`, the growth was 16.2% (inactive). In the case of `O=C1Nc2ccccc2/C1=C\c1nc(-c2ccccc2)n2ccccc12`, the growth is reported as 85.5% (inactive). With `COc1ccc2c(c1)[n+]([O-])c(C(=O)/C=C/C=C(\Cl)c1cc(OC)c(OC)c(OC)c1)c(C)[n+]2[O-]` the growth was 74.9% (inactive). In the case of `CCn1c(SCC(=O)c2ccc(Br)cc2)nnc1-c1ccncc1`, the growth is reported as 116% (inactive). With `O=C(Nc1ccc(NC(=O)c2cc(=O)[nH]c3ccccc23)cc1)Nc1cccc(C(F)(F)F)c1` the growth was 62.8% (inactive). `Cc1ccc(S(=O)(=O)N2CCCC2CO)cc1` (stereo not given) was tested, and the growth was 86.6% (inactive). For `COc1cccc(CNc2ncnc3c2ncn3C2OC(CO)C(O)C2O)c1O` (stereo not given), the growth was -9.05% (active). With `CN(CCOc1ccc(C#N)cc1)CCOc1ccc(C#N)cc1` the growth was 91.3% (inactive). In the case of `CC(C)n1cnc2c(=S)nc[nH]c21`, the growth is reported as 112% (inactive). `Cc1nc(-c2ccccc2)cc2c(O)c(C(=O)NN)[nH]c(=O)c12` was tested, and the growth was 193% (inactive). With `CCOC(=O)c1nc(Nc2ccc(NC(=O)Nc3ccc(F)cc3)cc2)c2ccccc2n1` the growth was 106% (inactive). With `C1=CN2CC(c3ccccc3)=NNC2c2ccccc21` (stereo not given) the growth was 61.7% (inactive). In the case of `Nc1ncnc2c1N=C(c1ccc3c(c1)OCO3)CC(c1ccc([N+](=O)[O-])cc1)N2` (stereo not given), the growth is reported as 96.2% (inactive). `O=C1c2cccc(NCCN=Cc3cc(O)ccc3O)c2C(=O)c2c(NCCN=Cc3cc(O)ccc3O)cccc21` was tested, and the growth was 41.7% (inactive). With `COC(=O)c1cc(-c2ccccc2)[nH]c1N/N=C/c1c(Cl)cccc1Cl` the growth was 24.1% (inactive). In the case of `O=C(N/N=C/c1ccc(F)cc1)c1ccc(C(F)(F)F)nc1Nc1cccc(C(F)(F)F)c1`, the growth is reported as 1.7% (active). For `CCOc1nc(-c2ccccc2)cc2c(O)c(C(=O)NN)[nH]c(=O)c12`, the growth was 126% (inactive). In the case of `O=C(Nc1ccc(-c2nc(N3CCOCC3)c3cccn3n2)cc1)Nc1cccnc1`, the growth is reported as -10.2% (active). For `O=C1CNC(c2ccccc2)C(c2ccccc2)N1` (stereo not given), the growth was 82.8% (inactive). In the case of `COc1cc(CNS(=O)(=O)c2ccc(C)cc2)ccc1OCc1cn(-c2ccc(Br)cc2)nn1`, the growth is reported as 110% (inactive). For `NC(=O)c1c(NC(=O)c2ccccc2)sc2c1CCC(=O)C2`, the growth was 9.17% (active). With `CCCc1cc(NC)nc(S(=O)(=O)CC)n1` the growth was 105% (inactive). For `COC(=O)c1c2c(c(C)[n+]([O-])c1C)C(=O)C=C(NCc1ccc(OC)cc1)C2=O`, the growth was -88.8% (active). `COC(=O)c1c2c(c[n+]([O-])c1C)C(=O)C(NCc1ccccc1)=CC2=O` was tested, and the growth was -88.7% (active). In the case of `C=CCc1c2c(c(OC)c3ccoc13)C(=O)/C(=C/c1ccccc1OC)O2`, the growth is reported as 46.1% (inactive). `COc1cc(CNS(=O)(=O)c2ccc(C)cc2)ccc1OCc1cn(-c2ccc(F)cc2)nn1` was tested, and the growth was 83.6% (inactive). With `Cc1ccc(Cl)cc1Nc1nc(C(F)(F)F)ccc1C(=O)N/N=C/c1cccnc1` the growth was 36.7% (inactive). With `O=C(O)/C(=C\c1ccc(Cl)cc1)c1ccc(Cl)cc1` the growth was 82% (inactive). For `Cc1cc(N)c2cc(NC(=O)/C=C\c3ccccc3Cl)ccc2n1`, the growth was -72.8% (active).

Each compound was assayed on MDA-MB-435 melanoma in the same assay as above. Conditions: 10 µM unless noted.
In the case of `COC(=O)c1cc(-c2ccc(S(C)(=O)=O)cc2)[nH]c1N/N=C/c1c(Cl)cccc1Cl`, the growth is reported as -69.7% (active). For `Cc1cccnc1NC(=S)Nc1ncccc1C`, the growth was 83.9% (inactive). For `O=C(c1ccc(-c2ccccc2)cc1)c1ccc([N+](=O)[O-])cc1`, the growth was 92.6% (inactive). `O=Nc1c(-c2c(O)[nH]c3ncccc23)[nH]c2ccccc12` was tested, and the growth was 72.6% (inactive). For `CO[C@H]1/C=C(/C)CCC[C@H](C)[C@H](O)[C@@H](C)C(=O)C(C)(C)[C@@H](O)CC(=O)O[C@@H]1/C(C)=C/c1csc(C)n1`, the growth was -34.8% (active). In the case of `COc1ccc(-c2nc(/C=C3\SC(=NCc4ccccc4)NC3=O)c3ccccn23)cc1`, the growth is reported as -4.34% (active). For `COc1ccc2c3c([nH]c2c1)C(=O)c1nc(C)ccc1C3=O`, the growth was -76.2% (active). With `COc1cc(-c2cc(-c3ccc(N(C)C)cc3)nc(N3CCC(O)CC3)c2C#N)cc(OC)c1OC` the growth was -18.5% (active). With `Cn1ccc2c3c(ccc21)CC3=O` the growth was 106% (inactive). In the case of `COc1ccc2[nH]cc(C(c3cc(F)cc(F)c3)c3c[nH]c4ccc(OC)cc34)c2c1`, the growth is reported as 93.4% (inactive). For `CCOC(=O)CNP(=O)(OC[C@@H](Cc1ccccc1)NC(=O)c1cc2ccccc2s1)Oc1ccccc1` (stereo not given in full), the growth was 8.66% (active). `N#Cc1c(NC(=O)c2ccccc2)sc2c1CCC(=O)C2` was tested, and the growth was 2.87% (active). For `O=C1Nc2ccccc2/C1=C\c1nc(-c2ccccc2)n2ccccc12`, the growth was 90.5% (inactive). With `COc1ccc2c(c1)[n+]([O-])c(C(=O)/C=C/C=C(\Cl)c1cc(OC)c(OC)c(OC)c1)c(C)[n+]2[O-]` the growth was 93% (inactive). `CCn1c(SCC(=O)c2ccc(Br)cc2)nnc1-c1ccncc1` was tested, and the growth was 102% (inactive). `O=C(Nc1ccc(NC(=O)c2cc(=O)[nH]c3ccccc23)cc1)Nc1cccc(C(F)(F)F)c1` was tested, and the growth was 77.1% (inactive). In the case of `Cc1ccc(S(=O)(=O)N2CCCC2CO)cc1` (stereo not given), the growth is reported as 111% (inactive). With `COc1cccc(CNc2ncnc3c2ncn3C2OC(CO)C(O)C2O)c1O` (stereo not given) the growth was 5.51% (active). `CN(CCOc1ccc(C#N)cc1)CCOc1ccc(C#N)cc1` was tested, and the growth was 86.3% (inactive). For `CC(C)n1cnc2c(=S)nc[nH]c21`, the growth was 94.9% (inactive). For `Cc1nc(-c2ccccc2)cc2c(O)c(C(=O)NN)[nH]c(=O)c12`, the growth was 109% (inactive). In the case of `CCOC(=O)c1nc(Nc2ccc(NC(=O)Nc3ccc(F)cc3)cc2)c2ccccc2n1`, the growth is reported as 101% (inactive). `C1=CN2CC(c3ccccc3)=NNC2c2ccccc21` (stereo not given) was tested, and the growth was 96.5% (inactive). For `Nc1ncnc2c1N=C(c1ccc3c(c1)OCO3)CC(c1ccc([N+](=O)[O-])cc1)N2` (stereo not given), the growth was 79.8% (inactive). In the case of `O=C1c2cccc(NCCN=Cc3cc(O)ccc3O)c2C(=O)c2c(NCCN=Cc3cc(O)ccc3O)cccc21`, the growth is reported as -5.74% (active). With `COC(=O)c1cc(-c2ccccc2)[nH]c1N/N=C/c1c(Cl)cccc1Cl` the growth was -26.9% (active). With `O=C(N/N=C/c1ccc(F)cc1)c1ccc(C(F)(F)F)nc1Nc1cccc(C(F)(F)F)c1` the growth was 24.8% (inactive). For `CCOc1nc(-c2ccccc2)cc2c(O)c(C(=O)NN)[nH]c(=O)c12`, the growth was 113% (inactive). In the case of `O=C(Nc1ccc(-c2nc(N3CCOCC3)c3cccn3n2)cc1)Nc1cccnc1`, the growth is reported as 3.87% (active). For `O=C1CNC(c2ccccc2)C(c2ccccc2)N1` (stereo not given), the growth was 105% (inactive). In the case of `COc1cc(CNS(=O)(=O)c2ccc(C)cc2)ccc1OCc1cn(-c2ccc(Br)cc2)nn1`, the growth is reported as 101% (inactive). In the case of `NC(=O)c1c(NC(=O)c2ccccc2)sc2c1CCC(=O)C2`, the growth is reported as 8.22% (active). For `CCCc1cc(NC)nc(S(=O)(=O)CC)n1`, the growth was 104% (inactive). With `COC(=O)c1c2c(c(C)[n+]([O-])c1C)C(=O)C=C(NCc1ccc(OC)cc1)C2=O` the growth was -91.6% (active). `COC(=O)c1c2c(c[n+]([O-])c1C)C(=O)C(NCc1ccccc1)=CC2=O` was tested, and the growth was -93.7% (active). `C=CCc1c2c(c(OC)c3ccoc13)C(=O)/C(=C/c1ccccc1OC)O2` was tested, and the growth was 47.8% (inactive). In the case of `COc1cc(CNS(=O)(=O)c2ccc(C)cc2)ccc1OCc1cn(-c2ccc(F)cc2)nn1`, the growth is reported as 94.4% (inactive). With `Cc1ccc(Cl)cc1Nc1nc(C(F)(F)F)ccc1C(=O)N/N=C/c1cccnc1` the growth was 39.5% (inactive). For `O=C(O)/C(=C\c1ccc(Cl)cc1)c1ccc(Cl)cc1`, the growth was 97.2% (inactive). `Cc1cc(N)c2cc(NC(=O)/C=C\c3ccccc3Cl)ccc2n1` was tested, and the growth was -80.5% (active).
